Values joined by “and” are separate entries in the source; they are usually repeats but may differ in a detail not shown here. Identical values can stand only once. The campaign covered roughly 75,000 compounds. About 5,700 (7.6%) were called active. Roughly 7% stayed inconclusive and do not appear here. The calls are words filed in the database; no cut-off is given here. Many of the other results were omitted from the sample, so actives are more common in it than they were.
Target: T1, 3-hydroxyacyl-CoA dehydrogenase type-2 (Homo sapiens) (UniProt Q99714)
T1 sequence (whole entry): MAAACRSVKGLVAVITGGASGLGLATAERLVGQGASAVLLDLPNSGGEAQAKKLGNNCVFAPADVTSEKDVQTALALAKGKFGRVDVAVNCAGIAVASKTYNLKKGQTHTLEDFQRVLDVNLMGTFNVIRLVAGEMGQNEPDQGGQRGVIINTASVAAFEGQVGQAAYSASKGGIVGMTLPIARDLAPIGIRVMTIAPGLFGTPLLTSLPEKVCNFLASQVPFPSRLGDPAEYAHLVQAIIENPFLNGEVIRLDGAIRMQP
Assay: qHTS Assay for Inhibitors of HSD17B4, hydroxysteroid (17-beta) dehydrogenase 4.
Format: functional

| SMILES | Potency |
| --- | --- |
| O=C(O)c1cc(-c2ccc(F)cc2F)ccc1O | 31.6 µM (active) and 12.6 µM (active) |
| Cc1c(OCC(=O)OC(C)C)ccc2c3c(c(=O)oc12)CCC3 | inactive |

From ChEMBL document CHEMBL1201862, “PubChem BioAssay data set” (2004)
